CHO-K1 Ca antag: counter-screen for M1 antagonists: effect in parental CHO-K1 cells. ATP-induced calcium, Fluo-8 fluorescence. inhibition, % at 3 µM. AID 602250. 360,000 tested, 0.6% active;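 active = inhibition above a per-plate cutoff, the plate's mean sample inhibition plus 3 SD, cut at about 24% in these data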;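 note: 0% = DMSO plus EC80 ATP and 100% = DMSO alone without ATP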
CHO-K1 Ca PAM: nonselective calcium activators in parental CHO-K1 cells, primary screen, counter-screen for M1 PAM project, cell-based, Fluo-8 calcium fluorescence, full deck, 1536-well. ATP EC20; 0% at ATP EC20, 100% at ATP max. activation, % at 3 µM. 360,000 tested, 0.02% active;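 active = activation above the run cutoff, the mean activation of all test compounds plus 3 SD, cut at about 40% in these data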;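 note: peak over basal fluorescence ratio in a 140 s read after ATP addition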
M1 ag: human M1 muscarinic receptor agonists, primary screen, Fluo-8 calcium fluorescence, CHO-K1 cells, HTS; Muscarinic acetylcholine receptor M1 (Homo sapiens), P11229; CHO-K1 hM1, agonist mode; 0% DMSO, 100% acetylcholine EC100; activation, % at 3 µM; 360,000 tested, 0.33% active; AID 588814, 2011;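 active = activation above the run's mean compound activation plus 3 SD, cut at about 16% in these data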;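 note: peak over basal fluorescence ratio within a 140 s kinetic read after compound addition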
Target sequence (P11229 whole entry, looked up): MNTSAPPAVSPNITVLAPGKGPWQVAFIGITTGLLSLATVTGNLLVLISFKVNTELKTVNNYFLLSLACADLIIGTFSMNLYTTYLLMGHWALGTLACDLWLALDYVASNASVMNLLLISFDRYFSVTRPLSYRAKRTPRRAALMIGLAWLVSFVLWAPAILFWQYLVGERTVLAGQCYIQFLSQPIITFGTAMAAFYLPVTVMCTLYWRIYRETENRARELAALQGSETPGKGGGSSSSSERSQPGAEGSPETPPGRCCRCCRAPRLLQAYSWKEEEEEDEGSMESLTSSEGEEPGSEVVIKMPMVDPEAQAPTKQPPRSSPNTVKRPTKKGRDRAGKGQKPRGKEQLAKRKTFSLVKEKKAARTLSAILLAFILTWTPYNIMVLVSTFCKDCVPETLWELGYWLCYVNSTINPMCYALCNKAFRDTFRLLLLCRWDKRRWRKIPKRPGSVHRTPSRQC
M1 ag parental: counter-screen for M1 agonists: effect in parental CHO-K1 cells | Fluo-8 calcium fluorescence; scaled to maximal ATP response, vehicle zero | 360,000 tested, 0.48% active | activation, % at 3 µM | AID 602248, 2012; in the data active = activation above about 15%;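 note: untransfected CHO-K1 host cells lacking M1 receptor as counterscreen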
CHRM1 antagonist: human M1 muscarinic receptor antagonists, primary screen, CHO-K1 cells, Fluo-8 calcium fluorescence, 1536-well | Muscarinic acetylcholine receptor M1 (Homo sapiens), P11229 | 360,000 tested, 1.3% active | CHO-K1 hM1, ACh EC80 antagonist | inhibition, % at 3 µM;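 active = percent inhibition above its own plate's cutoff, namely the mean of that plate's compound wells plus 3 SD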;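 note: peak over basal fluorescence ratio during 140 s after agonist addition; 0% = ACh EC80 plus DMSO and 100% = DMSO alone without agonist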
CHRM1 PAM: human M1 muscarinic receptor positive allosteric modulators, primary screen, CHO-K1 cells, Fluo-8 calcium fluorescence, 1536-well; Muscarinic acetylcholine receptor M1 (Homo sapiens), P11229; CHO-K1 hM1, ACh EC20; 0% = ACh EC20, 100% = maximal ACh; 360,000 tested, 0.088% active; activation, % at 3 µM; in the data active = activation above about 19%, passing the limit was not always enough
An asterisk follows results filed as active; . = no result shown. Compounds with a hit are over-represented: about 2.3% of the library has one in this group of screens.

SMILES | CHO-K1 Ca antag | CHO-K1 Ca PAM | M1 ag | M1 ag parental | CHRM1 antagonist | CHRM1 PAM
O=C(c1cc(COc2ccc3ncccc3c2)on1)N1CCCC(O)C1 (stereo not drawn) | -3 | 10 | -1 | 11 | 2 | -1
CCOc1ccc(CNC(=S)NCc2ccc(OCC)cc2)cc1 | 0 | 10 | -8 | 1 | -14 | 0
NC(=S)Cc1nc(-c2ccccc2)cs1 | 32* | -10 | -2 | 2 | 12 | -8
CC1=C(C(=O)N2CCCCCC2)CC(CC(=O)NC(c2ccccc2)c2ccccc2)C(=O)N1CCC1=CCCCC1 (stereo not drawn) | -14 | 2 | . | 0 | . | .
CNc1snc(C)c1C(=O)OCC(=O)c1ccc(OC)c(F)c1 | 18 | -21 | 0 | 14 | 40* | -17
Cc1cc(=O)[nH]c(-c2ccccc2OC(F)(F)F)n1 | -2 | 14 | 6 | 18* | -11 | 11
Cc1ccc(-c2csc(=Nc3cccnc3)n2CCCn2ccnc2)cc1C | 0 | 18 | -10 | 8 | 41* | -26
CSc1nc(N)nc(SCC(=O)Nc2cccc(F)c2)c1C#N | 13 | -1 | 1 | 11 | 24* | -10
OC(CNCC(c1ccc(Cl)cc1Cl)c1c[nH]c2ccccc12)c1ccccc1 (stereo not drawn) | 2 | 15 | -2 | 16* | -3 | 9
O=C(CCN1CCCC1=O)NC1CCCc2c1cnn2-c1ccc(F)cc1F (stereo not drawn) | -7 | 4 | -3 | 1 | -11 | 10
COc1cc(C(C)=O)ccc1OCC(=O)Nc1ccc(S(=O)(=O)N2CCCCC2)cc1 | 4 | 3 | -3 | 4 | 3 | -13
O=C(NCCc1cccc(F)c1)C1CCN(S(=O)(=O)c2ccc(F)cc2)CC1 | -4 | 10 | -1 | 3 | -14 | 9
O=S(=O)(c1cc(Cl)ccc1Cl)N1CCN(c2ccccn2)CC1 | 10 | -6 | -7 | 10 | 23 | -9
CC1CN(c2nc3c(c(=O)n(Cc4ccc(Cl)cc4)c(=O)n3C)n2C)CC(C)O1 (stereo not drawn) | 28* | -8 | -5 | 0 | -1 | 6
CC1(C(=O)NS(=O)(=O)c2cccc(Cl)c2)CCN1C(=O)Cc1cc(F)ccc1F (stereo not drawn) | -15 | 7 | -3 | 0 | 3 | -2
Cc1ccc(NC2CCCN(C(=O)CCn3nccc3C)C2)cc1C (stereo not drawn) | 5 | -27 | -2 | 0 | 3 | 4
CCN(CC)S(=O)(=O)c1ccc(O)c(NC(=O)c2cc(-c3cc(OC)c(OC)c(OC)c3)nc3ccccc23)c1 | -6 | -3 | -2 | 2 | 29* | -16
Fc1ccccc1-c1csc(=Nc2cccnc2)n1CC1CCCO1 (stereo not drawn) | 3 | -8 | -8 | 4 | 9 | -8
CN1CCCN(C(c2ccccc2)c2ccc(Cl)cc2)CC1 (stereo not drawn) | 15 | -8 | -7 | 3 | 100* | -27
COc1cc(/C=C2\SC(=S)N(NC(=O)c3ccc(O)cc3)C2=O)ccc1O | 13 | -21 | 37* | 23* | 35 | -13
O=C(NNC(=O)c1ccc(-c2ccc([N+](=O)[O-])cc2)o1)c1ccncc1 | -7 | 9 | -2 | 2 | -7 | 7
CCc1sc(C(=O)Nc2ncccc2C)cc1C | -6 | 7 | -2 | 0 | -10 | 10
COc1ccc(C2=Cc3ccccc3C(CC(=O)C3CC3)N2c2ccc(-c3cc(OC)c(OC)c(OC)c3)cc2)cc1 (stereo not drawn) | -2 | -7 | . | 0 | . | .
Cc1c(NC(=O)c2ccc(N(C)S(=O)(=O)c3ccccc3)cc2)c(=O)n(-c2ccccc2)n1C | -2 | -1 | -15 | 1 | 7 | -6
CCSC1=NSC2=NC(=O)/C(=C\c3coc4ccccc4c3=O)C(=N)N12 | 48* | -14 | 87* | 59* | 61* | -27
SMILES | CHO-K1 Ca antag | CHO-K1 Ca PAM | M1 ag | M1 ag parental | CHRM1 antagonist | CHRM1 PAM
O=C(NCCc1ccccc1)c1ccc(NC(=O)c2cccnc2)cc1 | -3 | 12 | -4 | 3 | -19 | 8
COCCN1C(=O)CCC1(C)C(=O)Nc1c(C)cccc1C (stereo not drawn) | 26* | -9 | 11 | 0 | 21 | 1
COc1ccc(NC(=O)CNC(=O)C23CC4CC(CC(C4)C2)C3)c(OC)c1 | 1 | -14 | -2 | 0 | -9 | 7
Cc1ccc(N(C)S(=O)(=O)c2cccc(C(=O)OCC(=O)c3c(N)n(C)c(=O)n(C)c3=O)c2)cc1 | 2 | -24 | 6 | 8 | 33* | -16
C1=C(CCNc2ncnc3nc[nH]c23)CCCC1 | 2 | -9 | 2 | 8 | 28* | -19
Cc1cccc(N=Nc2cnc(N)s2)c1 | -6 | 15 | -2 | 6 | -3 | 6
CC1CCC(NC(=O)C2COc3ccccc3O2)CC1 (stereo not drawn) | 21 | -8 | -6 | -1 | -5 | 2
CC1(c2nc3ccccc3cc2C#N)OCCO1 | -16 | 23 | -1 | 1 | -16 | 6
CN1CCC(N(C)C(=S)Nc2ccc(SC(F)F)cc2)CC1 | -6 | 9 | 18* | 1 | -1 | -3
COc1ccc2ccccc2c1C=NN1CCCCC1 | 0 | -13 | 21* | 0 | 9 | -9
OC(c1ccccn1)C1CCN(Cc2nc(C(c3ccccc3)c3ccccc3)no2)CC1 (stereo not drawn) | -5 | 13 | -12 | 1 | -8 | 4
COc1ccc(-c2nc(N)ncc2-c2ccccc2OC)c(O)c1 | -10 | 7 | -4 | 1 | -12 | 6
COc1ccc2[nH]c(=O)c(CN(Cc3cccs3)S(=O)(=O)c3c(C)ccc4nsnc34)cc2c1 | 10 | -7 | 1 | 5 | 45* | -14
COc1cccc(N/C(N)=N/c2nc(C(F)(F)F)cc(=O)[nH]2)c1 | 8 | 18 | -7 | 18* | 4 | 1
C#CCOCCOCCOCCNc1nc(N2CCN(C(=O)CCCCCCCCCCNC(=O)Cn3cc(CCCCCN)nn3)CC2)nc(N2CCN(C(=O)CCCCCCCCCCNC(=O)[C@@H](CCC(=O)O)n3cc(CCCCCN)nn3)CC2)n1 | -8 | 10 | 1 | 4 | 17 | -15
COC(=O)c1cccc(NC(=O)Nc2ccc(Cl)cc2)c1 | 11 | -6 | 5 | 14 | 38* | -20
Cc1nn(CC(=O)NCCc2ccco2)c(=O)c2nn(-c3ccccc3)c(C)c12 | -10 | 14 | -4 | 0 | -6 | 5

Screening results (PubChem)
